CR mimetic SO – reduction of superoxide in aged yeast, primary screen, HTS; S. cerevisiae aged cells, superoxide DHE fluorescence; hits give low values; superoxide response (% of plate mean), % at 10 µM; 0.18% of 330,000 active;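 active = superoxide response under a set limit, about three screen SD below normal, cut at about 65% in these data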;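 note: yeast aged for seven days with compound at 30 °C before DHE staining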
ALR H2O2 inh – inhibitors of human ALR sulfhydryl oxidase, primary screen, biochemical, H2O2 detection, HRP-luminol luminescence, single point | purified ALR, DTT oxidation | inhibition, % (no concentration beside the values) | 3.8% of 290,000 active;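 active = mean replicate inhibition above about 79%, with every replicate also reaching it, limit read from the data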
Target sequence (P55789 whole entry, looked up): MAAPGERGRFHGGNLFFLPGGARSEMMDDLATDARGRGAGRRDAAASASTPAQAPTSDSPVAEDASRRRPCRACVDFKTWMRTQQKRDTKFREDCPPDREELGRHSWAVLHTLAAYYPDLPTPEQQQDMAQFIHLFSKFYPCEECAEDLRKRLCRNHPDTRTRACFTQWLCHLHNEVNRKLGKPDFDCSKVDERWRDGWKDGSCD
PfM18AAP inh – PfM18AAP inhibitors, malaria aminopeptidase, primary screen, biochemical, QFRET, recombinant enzyme. M18 aspartyl aminopeptidase (Plasmodium falciparum 3D7). H-Glu-NHMec fluorogenic cleavage. inhibition, % at 7.35 µM. 1.2% of 290,000 active;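 active = inhibition above the campaign mean inhibition over all tested compounds plus 3 SD, cut at about 28% in these data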
APOBEC3G inh – APOBEC3G DNA deaminase inhibitors, primary screen, biochemical, fluorescence, single-stranded DNA substrate, uHTS; DNA dC->dU-editing enzyme APOBEC-3G (Homo sapiens), Q9HC16; inhibition, % at 20 µM; 0.28% of 330,000 active; recombinant A3G, ssDNA deamination FAM/TAMRA fluorescence;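 active = inhibition of at least 40% at 20 µM, with no more than 30% in the related APOBEC3A deaminase screen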
Target sequence (Q9HC16 whole entry, looked up): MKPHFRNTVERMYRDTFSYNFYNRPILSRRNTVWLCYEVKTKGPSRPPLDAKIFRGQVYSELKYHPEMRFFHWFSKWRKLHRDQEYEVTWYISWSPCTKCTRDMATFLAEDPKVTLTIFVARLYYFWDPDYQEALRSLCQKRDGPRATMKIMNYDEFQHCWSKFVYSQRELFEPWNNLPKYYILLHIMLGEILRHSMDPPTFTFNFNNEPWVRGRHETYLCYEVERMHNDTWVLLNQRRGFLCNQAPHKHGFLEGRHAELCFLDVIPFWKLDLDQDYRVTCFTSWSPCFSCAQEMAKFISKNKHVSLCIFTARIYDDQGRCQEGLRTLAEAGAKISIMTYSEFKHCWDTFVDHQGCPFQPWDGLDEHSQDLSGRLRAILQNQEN
APOBEC3A inh – APOBEC3A ssDNA deaminase inhibitors, primary screen, selectivity assay for APOBEC3G inhibitor project, biochemical, FAM/TAMRA oligo cleavage fluorescence; recombinant A3A, FAM/TAMRA ssDNA deamination fluorescence; inhibition, % at 20 µM; 0.41% of 330,000 active; AID 493011, 2011;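 active = at least 40% inhibition at 20 µM here, with at most 30% in a related deaminase screen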
NRP1-CendR mod – modulators of CendR peptide binding to NRP-1, primary screen, biochemical, fluorescence polarization, uHTS; Neuropilin-1 (Homo sapiens), O14786; inhibition, % at 25 µM; 0.85% of 360,000 active; FAM-RPARPAR peptide binding to NRP-1;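 active = inhibition or corrected inhibition above about 18%, plus a signal ratio from 0.5 to 1.5, limit read from the data, passing the limit was not always enough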
A3A conf – APOBEC3A deaminase inhibitors, retest, confirmation, selectivity assay for APOBEC3G inhibitor project, biochemical, single concentration, fluorescence readout; shares compounds with APOBEC3A inh; recombinant A3A, ssDNA deaminase UDG fluorescence assay; inhibition, % at 20 µM; 63% of 1,400 active; AID 493151, 2011;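 active = inhibition reaching a set limit, 80% of the first screen's cutoff, at 20 µM in any replicate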
UDG ctr A3A – E. coli UDG inhibitors, confirmation, counter-screen for APOBEC3A inhibitor project, biochemical, single concentration, fluorescence, FAM/TAMRA oligo; 1,000 tested, under 10 active; AID 504714, 2011; shares compounds with APOBEC3A inh; inhibition, % at 20 µM; UDG counterscreen, FAM/TAMRA uracil oligo fluorescence; call rule not given here
A number is an active result; – = inactive; · = no result shown. This is a sample that favours compounds with a hit; in the whole collection about 5.2% have one here.

SMILES	CR mimetic SO	ALR H2O2 inh	PfM18AAP inh	APOBEC3G inh	APOBEC3A inh	NRP1-CendR mod	A3A conf	UDG ctr A3A
O=C(NCc1ccccc1CN1CCCC1)c1cc2ccccc2o1	–	–	·	·	·	–	·	·
COc1ccc(NC(=O)CCCSc2ccccc2)cc1	–	–	–	–	42.4	–	–	·
CC(=O)c1ccc(NC(=O)CCCCCn2nnc3ccccc3c2=O)cc1	–	–	–	–	–	–	·	·
CC(CCc1ccccc1)NC(=O)COC(=O)CC1CC2CCC1C2 (stereo not given)	–	–	–	–	121.2	–	–	–
COC(=O)/C=C1/S/C(=N/NC(=O)c2ccccc2C)NC1=O	–	–	–	–	53.4	–	–	–
Cc1ccc(C)c(NC(=O)C2CC(O)CN2C(=O)Oc2ccccc2)c1 (stereo not given)	–	·	–	–	53.6	–	41.0	–
O=C(Nc1ccccc1)Nc1ccccc1C(=O)NCc1ccccc1	–	–	–	–	–	–	·	·
CCC1Sc2ccc(S(=O)(=O)CCC(=O)N3CCc4ccccc43)cc2NC1=O (stereo not given)	–	–	–	–	66.4	–	–	–
COc1cc(C(=O)N=c2sccn2C)c([N+](=O)[O-])cc1OC	–	–	–	–	53.4	–	–	·
C=CCn1c2[n+](c3ccccc3c1=O)CCCCC2	–	–	–	–	67.2	–	51.9	–
CCNC(=S)NNC(=O)c1nn(C)c(C)c1Cl	–	–	–	–	–	–	·	·
CCCN(CCC)C1=CC(=[N+]2CCCC2)CC(C)(C)C1	–	–	–	–	59.9	–	–	·
COc1cc(OC)c(/C=N/n2c(C3CCCCC3)n[nH]c2=S)c(OC)c1	–	·	–	–	–	–	·	·
NC(=O)c1cc(-c2csc(-c3cccnc3)n2)ccc1O	–	–	–	–	–	–	·	·
Cc1ccc(N2CC(C(=O)OCC(=O)NNC(=O)c3ccccc3)CC2=O)cc1 (stereo not given)	–	–	·	–	–	–	·	·
CCN(CC)C(=O)COc1cc(C)c(Cl)c(C)c1	–	–	–	–	–	–	·	·
Cc1cc(C)c2oc(=O)cc(CN3CCOCC3)c2c1	–	–	–	–	–	–	·	·
S=C(Cc1ccc(-c2ccccc2)cc1)N1CCOCC1	–	–	·	–	–	–	·	·
CCOC(=O)C1=C(C)N=C2SCCC(=O)N2C1c1cc(Br)ccc1OC (stereo not given)	–	–	–	–	40.4	–	–	–
COC(=O)c1sc(-c2ccc(Cl)cc2)cc1NC(=O)COCC(=O)O	–	–	–	–	–	–	·	·
COc1cccc(CNC(=O)c2cccc(S(=O)(=O)N3CCN(C)CC3)c2)c1	–	–	–	–	67.6	–	49.5	–
CC1(C)CC(N2CCCCC2)=CC(=[N+]2CCCCC2)C1	–	–	–	–	59.7	–	69.1	–
Brc1ccccc1OCCCCN1CCCCC1	–	–	–	–	–	–	·	·
CC[n+]1ccc(/C=C2\Sc3ccccc3N2CCCS(=O)(=O)[O-])c2ccccc21	–	–	–	–	82.8	–	92.4	–
C[n+]1ccc(/C=C/c2cccs2)cc1	–	–	–	–	52.4	–	54.3	·
SMILES	CR mimetic SO	ALR H2O2 inh	PfM18AAP inh	APOBEC3G inh	APOBEC3A inh	NRP1-CendR mod	A3A conf	UDG ctr A3A
O=c1[nH]ncc2c3ccccc3n(Cc3ccccc3F)c12	–	–	–	–	43.5	–	–	–
CC12CC(O)C3c4ccc(O)cc4CCC3C1CC/C2=N\O (stereo not given)	–	·	–	–	51.2	–	–	–
CC(C)c1ccc(S(=O)(=O)c2n[nH]n3c2nc(=O)c2ccccc23)cc1	–	–	–	–	–	–	·	·
CCN1CCN(S(=O)(=O)c2ccc(Cl)c(C(=O)N(CC)CC(=O)Nc3ccc(OC)cc3)c2)CC1	–	–	–	–	54.3	–	71.0	–
CCOC(=O)COc1ccc(Br)cc1/C=C\c1[nH]c(=O)[nH]c(=O)c1[N+](=O)[O-]	–	·	–	–	–	–	·	·
Cc1c(-c2ccnc3cc(C(=O)O)nn23)cnn1C	–	–	–	–	48.8	–	31.8	–
CCN1/C(=C/c2ccc3cccc(C)c3[n+]2CC)Sc2ccccc21	–	–	–	–	69.9	–	85.5	–
NS(=O)(=O)c1ccc(NC(=S)Nc2ccc(OCc3ccccc3)cc2)cc1	–	–	–	–	–	–	·	·
O=C(Cc1ccc(Cl)c(Cl)c1)Nc1ccccc1N1CCCC1	–	–	–	–	–	–	·	·
O=C(NCC1CCCO1)c1ccc[nH]1 (stereo not given)	–	–	–	–	–	–	·	·
COc1cccc(C(=O)NC2CC3CCCC(C2)N3CC(=O)Nc2ccc(N(C)C)cc2)c1 (stereo not given)	–	·	–	–	–	–	·	·
CN(C)c1cccc(N=C2C=C(N3CCOCC3)CC(C)(C)C2)c1	–	–	–	–	–	–	·	·
CC(C)(C)NC(=O)C1c2ccccc2OCC(=O)N1Cc1cccnc1 (stereo not given)	·	·	·	·	·	–	·	·
CCN(CC)C(=O)c1ncn(C)c1C(=O)N(CC)CC	–	–	·	–	51.3	–	64.2	–
Cc1cccc(C(=O)Nc2nnc(SCC(=O)Nc3ccc4c(c3)oc3ccccc34)s2)c1	–	–	–	–	80.9	–	83.6	–
CN(Cc1ccccc1)C(=O)c1ncn(C)c1C(=O)N(C)Cc1ccccc1	–	–	·	–	60.5	–	66.7	–
CC1(C)CC(=O)C2=C(C1)NC(=O)NC2c1ccc([N+](=O)[O-])cc1 (stereo not given)	–	·	–	–	–	–	·	·
COC(=O)c1ccc(NC(=O)c2ccc3nc(C)sc3c2)cc1	–	–	–	–	–	–	·	·
CCCC[n+]1c(C)sc2cc(OC)ccc21	–	·	–	–	65.2	–	66.5	–
CC(C)=CCCC1=CCC2C(=O)NNC(=O)C2C1 (stereo not given)	–	–	–	–	58.5	–	–	–
Clc1ccc(-c2nc(NCCN3CCOCC3)c3ccccc3n2)cc1	–	–	–	–	–	–	·	·

Source: PubChem (several laboratories)
